TGFb SMAD3 inh: TGF-b pathway inhibition. HepG2 CAGA-GFP TGF-b/SMAD3 reporter, GFP fluorescence, 18 h; TGF-beta stimulated, 500 pg/mL final. Potency, µM (top dose mostly 46.1 µM), for inactives: at the highest dose activity, negative = inhibition, hits mostly inhibitors. 1.2% of 410,000 active; also: potency is read from the fitted curve at half-maximal effect; % is scaled to controls: 0 for no effect and ±100 for the full control effect; nearly all actives have a fitted effect of over 65% in size
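Cell-based qHTS in HEPG2 carrying a CAGA-GFP Smad reporter; compounds added before 500 pg/mL final TGF-beta, 18 h incubation at 37 degrees C, GFP fluorescence quantified per cell by imaging cytometry.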
TDP1 inh: inhibitors of human tyrosyl-DNA phosphodiesterase TDP1. 0.28% of 350,000 active. Q9NUW8. Potency, µM (series often up to 130 µM), without a hit: at the highest dose activity change, negative = inhibition, most hits filed as inhibitors. recombinant TDP1, AlphaScreen DNA substrate cleavage. AID 485290; also: potency is read from the fitted curve at half-maximal effect; % is scaled to controls: 0 for no effect and ±100 for the full control effect; nearly all actives have a fitted effect of over 40% in size
Target sequence (Q9NUW8 whole entry, looked up): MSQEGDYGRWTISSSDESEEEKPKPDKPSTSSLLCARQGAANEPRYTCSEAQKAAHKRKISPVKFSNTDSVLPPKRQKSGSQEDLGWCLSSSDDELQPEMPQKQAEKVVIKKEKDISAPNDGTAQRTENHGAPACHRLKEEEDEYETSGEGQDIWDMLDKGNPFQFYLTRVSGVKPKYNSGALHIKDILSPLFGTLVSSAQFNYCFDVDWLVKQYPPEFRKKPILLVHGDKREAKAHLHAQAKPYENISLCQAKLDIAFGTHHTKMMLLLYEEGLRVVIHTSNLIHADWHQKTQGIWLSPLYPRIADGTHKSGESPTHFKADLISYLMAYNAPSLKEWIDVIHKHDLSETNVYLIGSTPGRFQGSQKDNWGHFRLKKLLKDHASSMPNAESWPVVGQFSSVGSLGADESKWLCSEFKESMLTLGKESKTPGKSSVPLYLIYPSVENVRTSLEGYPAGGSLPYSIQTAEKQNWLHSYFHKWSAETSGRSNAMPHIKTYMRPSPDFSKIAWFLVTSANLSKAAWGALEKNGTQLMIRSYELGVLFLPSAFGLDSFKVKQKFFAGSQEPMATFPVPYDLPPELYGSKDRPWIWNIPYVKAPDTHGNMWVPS
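Recombinant E. coli-expressed Tdp1 (1 nM) preincubated with compound 15 min at RT, then 5'-biotin/3'-phosphotyrosine-FITC DNA substrate (15 nM) added for 5 min. AlphaScreen beads (10 ug/ml) added, 10 min RT; tyrosine-FITC cleavage read as signal loss.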
TDP1 cell CPT: growth inhibition of DT40 Tdp1-/-;hTDP1 cells with camptothecin (screen for TDP1 inhibitors) | chicken DT40 Tdp1-/-;hTDP1 cells + 20 nM CPT, ATP luminescence, 48 h | Potency, µM (highest dose often 46.2 µM), without a hit: at the top dose activity change, negative = growth inhibition, hits mostly inhibitors | 12% of 420,000 active; also: potency is read from the fitted curve at half-maximal effect; % is scaled to controls: 0 for no effect and ±100 for the full control effect; nearly all actives have a fitted effect of over 55% in size
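Chicken DT40 Tdp1-/- cells stably complemented with human TDP1 were seeded at 400 cells/well in medium containing 20 nM camptothecin, exposed to pin-transferred compounds, and grown at 37 °C for at least 48 hr. Viability was read as ATP luminescence.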
HepG2 viability: HepG2 cytotoxicity, counter-screen for TGF-b inhibitors. HepG2 CAGA-GFP viability, ATP luminescence, 18 h. Potency, µM (top dose mostly 46.1 µM), for inactives: at the top dose activity change, negative = cytotoxicity, usual class: cytotoxic. 0.76% of 410,000 active. AID 588856; also: potency is read from the fitted curve at half-maximal effect
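CellTiter-Glo luminescence gave cytotoxicity after 18 hours at 37 degrees C. The cells were HepG2 CAGA-GFP in 1% FBS DMEM, stimulated with 500 pg/mL TGF-beta after compound addition. %Activity was normalised to no-cell wells (complete cell-killing) and DMSO (no toxicity), and curves were fitted and classified.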
IL1B secr inh: inhibitors of inflammasome signaling (IL-1 beta secretion); THP-1 LPS/ATP IL-1B secretion, AlphaLISA, 16 h; stronger effect = lower value; 4.7% of 360,000 active; activity change, % at 57.5 µM; in the data active = activity change below about -50%; inconclusive = mostly about -30% to -49%; also: % is scaled to controls: 0 for no effect and ±100 for the full control effect
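Secreted IL-1B measured by AlphaLISA bead assay after 16 h compound exposure of THP-1 cells; compounds (final up to 57.5 uM) added 1 h before LPS (250 ng/mL) and ATP (1.25 mM) stimulation; lower signal means less secretion.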
DT40 TDP1 no CPT: qHTS for Inhibitors of human tyrosyl-DNA phosphodiesterase 1 (TDP1): qHTS in cells in absence of CPT | Potency, µM (top dose mostly 46.2 µM), for inactives: top-dose activity change, negative = growth inhibition, usual class: inhibitors | AID 686978, 2013 | 15% of 420,000 active | DT40 Tdp1-/- hTDP1 cells, no CPT, ATP luminescence, 48 h; also: potency is read from the fitted curve at half-maximal effect; % is scaled to controls: 0 for no effect and ±100 for the full control effect; nearly all actives have a fitted effect of over 55% in size
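Camptothecin absent (DMSO only). Human TDP1-complemented DT40 knockout cells, 400 cells/well, 37 °C for minimum 48 hr; ATP measured via CellTiter-Glo, 30 min dark incubation, luminescence.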
* = called active by the depositor; ? = inconclusive; . = not tested or not shown; [ ] = another dose, or the depositor's remark. In the library only some 19% were active in any assay of this set; here they are far more common. Unless noted, calls follow the shape of the dose curve; as a rule, active = well fitted curve in the direction sought with a large enough effect; inconclusive = small, poorly fitted or top-dose-only effect, or another doubt; inactive = no such curve, though single readings can be large; an effect the other way counts as inactive or inconclusive.

SMILES	TGFb SMAD3 inh	TDP1 inh	TDP1 cell CPT	HepG2 viability	IL1B secr inh	DT40 TDP1 no CPT
O=C1NC(=S)S/C1=C/c1ccc(OC(=O)c2ccco2)cc1	28%	50µM*	?	11%	?	-8%
CCN1CCCC1CNC(=O)c1cc2c(C)nc3ccccc3c2o1 (configuration not stated)	-22%	6%	-1%	-26%	.	-28%
COC[C@H]1CCCN1[C@@H]1CS(=O)(=O)N[C@H]1COCc1ccccc1	-24%	.	-19%	-30%	30	-28%
CN(C)c1ccnc2sc(C(=O)c3ccc(Br)cc3)c(N)c12	-7%	6%	0%	1%	?	-25%
CCN(CC)CCCC(C)NC(=O)c1c(NC(=O)c2ccccc2)sc2c1CCCC2 (configuration not stated)	?	.	18µM*	-38%	.	?
Cc1cc(C(=O)CSc2nc3ccccc3o2)c(C)n1CC1CCCO1 (configuration not stated)	?	2%	9.2µM*	-15%	6	18µM*
O=C(C1CCCN(S(=O)(=O)c2cccc3nsnc23)C1)N1CCc2ccccc2C1 (configuration not stated)	-27%	4%	?	-17%	?	23µM*
CN(CC(=O)N1CCN(Cc2ccccc2)CC1)S(=O)(=O)c1ccc(F)cc1	4%	1%	-18%	-6%	-5	-22%
Cc1ccc2[nH]c3c(=O)n(CCN4CCOCC4)cnc3c2c1	-10%	8%	-2%	5%	-3	-1%
CC(CNC(=O)c1ccc(CSc2nc3ccncc3n2Cc2cccc(F)c2)cc1)c1ccccc1 (configuration not stated)	10µM*	2%	23µM*	-20%	.	?
Cc1cccc2c1cnn2C(=O)Nc1ccccc1Cl	-11%	.	?	-23%	7	?
COc1cc(OC)c(NS(=O)(=O)c2c(C)nc3sc(C)cn3c2=O)cc1Cl	-20%	0%	?	-11%	.	15µM*
Cc1cccc(OCC(=O)NCC(C)(C)N2CCOCC2)c1	14%	1%	-11%	-26%	16	2%
O=C(O)CN1C2=NCCCN2c2ccccc21	5%	5%	15%	17%	21	2%
Cc1c(C(=O)c2ccc(N(C)C)cc2)c2ccccn2c1CCC#N	-10%	5%	-28%	-14%	-73*	?
CCCCCCCC(=O)NC(Nc1ccc(S(N)(=O)=O)cc1)C(Cl)(Cl)Cl (configuration not stated)	?	6%	?	-32%	-21	21µM*
COc1ccccc1CCC(=O)Nc1ccc2c(c1)c(=O)n(C)n2C	7%	.	?	-17%	0	-18%
CC(C)C(=O)NC(=S)Nc1ccc(CN2CCOCC2)cc1	-12%	-6%	5%	-11%	14	15%
N=c1c(C(=O)NCc2ccccc2)cc2c(=O)n3ccccc3nc2n1Cc1ccco1	?	-2%	?	-36%	?	?
COc1ccc(OC)c(NC(=O)CN(Cc2ccc(F)cc2)C2CCCCC2)c1	?	5%	?	0%	-18	16µM*
COc1cc(-c2nc3ccc4ccccc4c3c3c2CCC3)cc(OC)c1O	11µM*	6%	21µM*	-98%	-4	16µM*
Cc1ccc(C)c(N2CCN(C(=O)c3cc4ccc5cccnc5c4[nH]3)CC2)c1	16µM*	6%	29µM*	-23%	.	?
CSc1ccc(CC2C(=O)Nc3ccccc32)cc1 (configuration not stated)	-25%	8%	?	-1%	.	21µM*
O=C(CSc1ccccc1F)NCC(c1cccs1)N1CCOCC1 (configuration not stated)	1%	0%	?	4%	32	?
Cn1nnnc1Sc1ncnc2scc(-c3ccccc3Br)c12	?	3%	.	-19%	.	.
SMILES	TGFb SMAD3 inh	TDP1 inh	TDP1 cell CPT	HepG2 viability	IL1B secr inh	DT40 TDP1 no CPT
Cc1ccccc1-n1ncc2c(SCC(=O)N3c4ccccc4CC3C)ncnc21 (configuration not stated)	-26%	2%	29µM*	-16%	-92*	20µM*
Cc1ccccc1C(=O)N1CC/C(=N\OS(=O)(=O)O)c2ccc(Cl)cc21	.	.	-24%	.	.	-3%
CCc1cc2c3c([nH]c2cc1S(=O)(=O)N1CCC2(CC1)OCCO2)CCCC3=O	-8%	-4%	23µM*	-12%	-16	16µM*
CCc1ccc(NC(=O)CSc2nc3ccccc3c(=O)n2CCCC(=O)NCCCN2CCOCC2)cc1	-30%	3%	-2%	-28%	-103*	?
COc1ccc(NS(=O)(=O)c2cccc(N/C(=N\S(=O)(=O)c3ccccc3)c3ccc(F)cc3)c2)cc1	?	3%	21µM*	-25%	-6	?
COc1ccc(NC(=O)Cn2cc(C(=O)c3ccc(C)c(C)c3)c(=O)c3cc(OC)ccc32)cc1	6%	6%	-6%	-1%	.	-1%
Cc1ccc(-n2nnnc2CNC(=O)C(C)(C)C)cc1C	7%	11%	-11%	0%	.	-10%
CCOc1ccccc1CNC(=O)c1cn(-c2ccc(OC)cc2)c(=O)c2ccccc12	-13%	10%	?	-11%	.	?
CC1OC(CC(=O)O)CC2=C1C(=O)c1c(O)cccc1C2=O (configuration not stated)	?	.	0.1µM*	0.5µM*	-98*	0.065µM*
COC(=O)c1ccc(-c2cc(CC3(C(=O)OC)CCN(C(=O)OC(C)(C)C)CC3)on2)cc1	-2%	.	23µM*	-9%	-12	?
Cn1c(=O)c2c(nc(CN3CCc4ccccc4C3)n2Cc2ccccc2F)n(C)c1=O	8%	6%	8.2µM*	-19%	-63*	6.5µM*

High-throughput results (PubChem BioAssay)
